Reference: PubChem BioAssay (NCATS)
Where “and” joins values, the source holds several entries; their conditions need not be identical. Identical values can stand only once. Records with an inconclusive call do not appear. Entries that show only a call come without a potency. Calls of active or inactive are those of the source. Calls follow the shape of the full dose curve.
Potency is read from the fitted curve at half-maximal effect.

Assay: Primary qHTS to identify inhibitors of SARS-CoV-2 cell entry (AID 1645846); also: nearly all actives have a fitted effect of over 45% in size
Settings: SARS-CoV-2 pseudovirus cell entry assay, luminescence; activity change, negative = inhibition: at 57.1 µM (top of the series) unless noted; series mostly up to 57.1 µM
Outline: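 Data are normalized to wells receiving SARS-CoV-2-S pseudoparticles and those given bald particles. Entry signal was luciferase luminescence in stable hACE2 Expi293F cells, 48 hr post-infection, after 1 hr compound pretreatment.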
With `CC(C)(C)NCC(O)COc1cccc2c1CCC(=O)N2` (stereo not drawn) the Potency was “inactive”.
For `Nc1ccc(S(=O)(=O)Nc2cnc3ccccc3n2)cc1`, the Potency was “inactive”.
Work on `C[N+]1(C)CCC(=C(c2ccccc2)c2ccccc2)CC1` yielded an activity change, negative = inhibition of -5.21%.
For `O=c1cc(CO)occ1O`, the Potency was “inactive”.
In the case of `NS(=O)(=O)c1cc2c(cc1Cl)NCNS2(=O)=O`, the Potency is reported as “inactive”.
In the case of `NCCc1ccc(O)c(O)c1`, the activity change, negative = inhibition is reported as -18% and -6.68%.
For `C=CCCCCCCCCC(=O)O`, the Potency was “inactive”.
In the case of `O=c1ccc2ccccc2o1`, the Potency is reported as “inactive”.
With `CN1CCN(c2c(F)cc3c(=O)c(C(=O)O)cn(CCF)c3c2F)CC1` the activity change, negative = inhibition was 2.09%.
In the case of `C[C@H](N)[C@H](O)c1cccc(O)c1`, the activity change, negative = inhibition is reported as 1.07%.
`N[C@@H](CSSC[C@H](N)C(=O)O)C(=O)O` showed an activity change, negative = inhibition of -10.6% [at 0.702 µM].
In the case of `C[C@@H](O)[C@H](N)C(=O)O`, the activity change, negative = inhibition is reported as 0.235% [at 27.1 µM].
For `CC(=O)Oc1ccc(C(c2ccc(OC(C)=O)cc2)c2ccccn2)cc1`, the Potency was “inactive”.
`CC(O)Cn1cnc2c1c(=O)n(C)c(=O)n2C` (stereo not drawn) showed an activity change, negative = inhibition of 0.504%.
`CC(=O)O[C@]1(C(C)=O)CC[C@H]2[C@@H]3C=C(Cl)C4=CC(=O)CC[C@]4(C)[C@H]3CC[C@@]21C` gave an activity change, negative = inhibition of -27.6%.
Compound `CCN(CC)C(=O)N1CCN(C)CC1` has an activity change, negative = inhibition of -24.4%.
With `O=C(CCCN1CC=C(n2c(=O)[nH]c3ccccc32)CC1)c1ccc(F)cc1` the Potency was “inactive”.
In the case of `Clc1ccc(Nc2nnc(Cc3ccncc3)c3ccccc23)cc1`, the activity change, negative = inhibition is reported as -4.34%.
With `NS(=O)(=O)c1cc2c(cc1Cl)NC(CSCc1ccccc1)=NS2(=O)=O` the activity change, negative = inhibition was -3.7%.
In the case of `CCN(CC)C(=O)c1cccc(C)c1`, the Potency is reported as “inactive”.
With `CCOC(=O)c1ccc(OC(=O)CCCCCN=C(N)N)cc1` the Potency was “inactive”.
With `O=C(c1ccc(F)cc1)C1CCN(CCn2c(=O)[nH]c3ccccc3c2=O)CC1` the activity change, negative = inhibition was -1.25%.
With `OCc1ccccc1O` the Potency was “inactive”.
For `CC1(C)[C@H](C(=O)O)N2C(=O)C[C@H]2S1(=O)=O`, the Potency was “inactive”.
For `c1ccc(CC2=NCCN2)cc1`, the Potency was “inactive”.
For `CCOC(=O)NNc1nncc2ccccc12`, the Potency was “inactive”.
With `O=C(O)CCC(=O)c1ccc(-c2ccccc2)cc1` the Potency was “inactive”.
Compound `COCCc1ccc(OCC(O)CNC(C)C)cc1` (stereo not drawn) has an activity change, negative = inhibition of -1.24%.
With `CC(=O)OCC1=C(C(=O)O)N2C(=O)[C@@H](NC(=O)CSc3ccncc3)[C@H]2SC1` the Potency was “inactive”.
Compound `CCOC(=O)c1ccc(NC(=O)CN2CCCCC2)cc1` has an activity change, negative = inhibition of -7.85%.
For `CCOC(=O)OC(C)OC(=O)[C@@H]1N2C(=O)[C@@H](NC(=O)[C@H](N)c3ccccc3)[C@H]2SC1(C)C` (stereo partly drawn), the activity change, negative = inhibition was -12.7%.
In the case of `CCN(CC)CCOc1ccc(Cc2ccccc2)cc1`, the Potency is reported as 25.1 µM (active).
In the case of `CCOCCOC(=O)/C=C/c1ccc(OC)cc1`, the Potency is reported as “inactive”.
With `CN1CCOC(c2ccccc2)c2ccccc2C1` (stereo not drawn) the Potency was “inactive”.
Work on `CC1CC(=O)NN=C1c1ccc(NCC(C)(C)NCC(O)COc2cc(Cl)ccc2C#N)cc1` (stereo not drawn) yielded an activity change, negative = inhibition of -23.2%.
`c1ccc(CNCCNCc2ccccc2)cc1` gave an activity change, negative = inhibition of -30.1%.
Compound `C/C=C/c1ccc(O)c(OC)c1` has an activity change, negative = inhibition of -1.3%.
For `CCOc1ccc2nc(S(N)(=O)=O)sc2c1`, the Potency was “inactive”.
